In this test the test system is RARb:RXRa (NR concentration 270 nM, RXRa partner concentration 90 nM). The test is described as follows: PBM binding z-score (relative to random genomic background probes); higher = stronger binding; sequences stand for … in GC…GCGATTGACAGCGTAGAATGAAGG
The essentials:
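On custom Agilent 4×180K arrays, double-stranded probes with 34-nt variable regions carried direct-repeat seeds, single-nucleotide variants, half-site ablations or random human genomic background. Ligand-free nuclear receptor dimers were applied for 1 h, and binding was read with antibodies against each partner (one per run). Binding z-scores come from regression-normalized fluorescence, with the random background probes as reference.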
In turn, CGTCAAAGTTCAACCAAGGTAACGTAAAGCACGC returned a PBM binding z-score of 5.25.

The sequence GATACAGGGTCAGTTAGAGGCCAGAGTATGGAAA had a PBM binding z-score of 3.77.

For ACATGTAGGTTAGCTGGGGTCATTCAGACTAGGC, the PBM binding z-score is 3.1.

TCTATTAGTTGATTAGGGCAAACGAAACAGCGGA: the PBM binding z-score was 0.708.

The sequence AGTCAAAGTTCAGGACGAGGTAACCTAAAGCACG showed a PBM binding z-score of 4.23.

As to CGTCCAAGGTCAGGGAGGTCAGTGAATGCCGAGT, the PBM binding z-score amounted to 5.33.

The sequence GCGACTGGGGCATCAGCAGGTTAACATAACTTAA displayed a PBM binding z-score of 0.898.

As for CCTACTGGGCCAAGGTCATTGATCAGTCAAAGCA, the PBM binding z-score stood at 3.27.

In the case of TAGCCTAGGTCATGCGGGCCAGTCTAGTGTCGGC, the PBM binding z-score was 3.86.

ATCGAAAGGTCGAAGGTGAGTTTACCCACCCGAA yielded a PBM binding z-score of 3.85.

GCAGACAGGTGAAACGTAGGTAACTCAGGGTGGC gave a PBM binding z-score of 0.76.

The sequence TCATACAGGTGAAGGTAACTCAGGTACGCAGTCG returned a PBM binding z-score of 1.26.

On to TAGCCTAGGTCATTCAGGGGCCAATATAGAAAGC, for which the PBM binding z-score worked out at 3.93.

As for CCTCACGGGTCAAGGTTATAGCACGGGTGGTACG, the PBM binding z-score turned out to be 4.17.

In the case of TCGAGTGGGTTAGTCGGGGCATTCAGCCAACATA, the PBM binding z-score came to 0.514.

Regarding CAAACTAGGCCAAAGGTCAAAGTCGAGCCAACCA, the PBM binding z-score was determined as 5.26.

CAAACTAGGGCACCGGAAGGTCAAAGTCCGCATG yielded a PBM binding z-score of 4.01.

CTCGAAATGTCGGTTGAGGTGAGTATACGGATAA yielded a PBM binding z-score of 0.334.

The record behind these values is the supplement of paper PMC6555819.
